# Experimental data reported in article PMC7862700, “An all-to-all approach to the identification of sequence-specific readers for epigenetic DNA modifications on cytosine”.
# Experiments:
# Experiment in all cases: DAPPL (digital affinity profiling via proximity ligation, sequencing); 10 mM Tris-HCl pH 7.5, 50 mM NaCl, 1 mM DTT, 4% glycerol, room temperature, 30 min; GST-TFs on glutathione beads, 16-mer random dsDNA library, 0.1% formaldehyde crosslink after washing; high values mean tight binding
# FEV = molecular target: T1, FEV (Homo sapiens, UniProt Q99581 1-238); conditions: protein: recombinant; tags: N-terminal GST; dsDNA, one strand shown
# T1 sequence: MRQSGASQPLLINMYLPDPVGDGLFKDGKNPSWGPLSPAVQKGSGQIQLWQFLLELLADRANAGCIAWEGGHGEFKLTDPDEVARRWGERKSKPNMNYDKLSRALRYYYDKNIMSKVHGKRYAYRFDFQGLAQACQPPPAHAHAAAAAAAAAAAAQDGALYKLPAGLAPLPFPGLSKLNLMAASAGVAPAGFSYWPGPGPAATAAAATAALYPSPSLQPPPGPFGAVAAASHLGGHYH
# Summary of the method: (§1)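 Yeast served to express human transcription factors as GST fusions, which were then captured on glutathione beads and labelled with DNA barcodes. Pooled with a tag-only sample, they were incubated with 200 nmole of a 16-mer random double-stranded DNA library for 30 min at room temperature in Tris/NaCl/DTT/glycerol buffer, washed, crosslinked with 0.1% formaldehyde, ligated by proximity, amplified by PCR and sequenced. Dividing each hexamer's read frequency for a factor by its frequency for the tag-only sample gives the binding signal.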
# ETV5 = ETV5 (Homo sapiens, UniProt P41161 1-510); conditions: protein: recombinant; tags: N-terminal GST; dsDNA, one strand shown
# Chain of ETV5 (P41161 whole entry): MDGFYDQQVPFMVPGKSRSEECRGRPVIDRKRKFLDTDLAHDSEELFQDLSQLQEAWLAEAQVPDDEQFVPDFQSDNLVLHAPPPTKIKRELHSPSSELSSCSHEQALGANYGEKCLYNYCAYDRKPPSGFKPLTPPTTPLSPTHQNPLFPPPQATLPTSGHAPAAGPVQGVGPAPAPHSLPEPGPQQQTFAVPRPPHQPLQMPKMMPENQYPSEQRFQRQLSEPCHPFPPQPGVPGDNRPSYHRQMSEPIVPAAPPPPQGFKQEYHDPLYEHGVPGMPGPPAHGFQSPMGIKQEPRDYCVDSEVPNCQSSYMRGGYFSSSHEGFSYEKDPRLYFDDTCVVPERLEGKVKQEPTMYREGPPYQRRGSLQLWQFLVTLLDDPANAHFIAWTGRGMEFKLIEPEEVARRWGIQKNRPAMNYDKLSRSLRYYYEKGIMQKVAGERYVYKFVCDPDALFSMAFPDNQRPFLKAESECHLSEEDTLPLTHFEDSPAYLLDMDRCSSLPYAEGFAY
# Summary of the method: as §1
# HSF1 = HSF1 (Homo sapiens, UniProt Q00613 1-529); conditions: protein: recombinant; tags: N-terminal GST; chain copies: 3; dsDNA, one strand shown
# Chain of HSF1 (Q00613 whole entry): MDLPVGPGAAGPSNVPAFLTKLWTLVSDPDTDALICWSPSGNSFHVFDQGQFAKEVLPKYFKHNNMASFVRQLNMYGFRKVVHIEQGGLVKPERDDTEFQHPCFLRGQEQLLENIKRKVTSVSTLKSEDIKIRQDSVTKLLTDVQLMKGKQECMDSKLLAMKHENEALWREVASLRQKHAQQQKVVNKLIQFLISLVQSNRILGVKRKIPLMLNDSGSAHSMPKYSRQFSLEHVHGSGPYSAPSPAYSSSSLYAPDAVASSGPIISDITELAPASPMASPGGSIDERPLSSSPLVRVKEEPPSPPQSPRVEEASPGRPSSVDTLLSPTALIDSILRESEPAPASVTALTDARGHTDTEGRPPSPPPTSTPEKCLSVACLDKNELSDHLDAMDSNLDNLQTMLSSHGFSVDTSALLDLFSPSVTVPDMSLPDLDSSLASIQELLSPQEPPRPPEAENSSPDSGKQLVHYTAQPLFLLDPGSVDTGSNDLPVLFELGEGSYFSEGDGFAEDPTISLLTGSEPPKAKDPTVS
# Summary of the method: as §1
# SPIC = molecular target: T2, SPIC (Homo sapiens, UniProt Q8N5J4 1-248); conditions: protein: recombinant; tags: N-terminal GST; dsDNA, one strand shown
# T2 sequence: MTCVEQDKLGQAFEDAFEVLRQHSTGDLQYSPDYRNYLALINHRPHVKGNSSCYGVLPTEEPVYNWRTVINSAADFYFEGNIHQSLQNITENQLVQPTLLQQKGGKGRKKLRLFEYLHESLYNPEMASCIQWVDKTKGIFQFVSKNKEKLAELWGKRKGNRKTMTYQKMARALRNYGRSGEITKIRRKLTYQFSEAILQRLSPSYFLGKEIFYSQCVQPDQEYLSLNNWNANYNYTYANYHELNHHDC
# Summary of the method: as §1
# ELF4 = ELF4 (Homo sapiens, UniProt Q99607 1-663); conditions: protein: recombinant; tags: N-terminal GST; dsDNA, one strand shown
# Chain of ELF4 (Q99607 whole entry): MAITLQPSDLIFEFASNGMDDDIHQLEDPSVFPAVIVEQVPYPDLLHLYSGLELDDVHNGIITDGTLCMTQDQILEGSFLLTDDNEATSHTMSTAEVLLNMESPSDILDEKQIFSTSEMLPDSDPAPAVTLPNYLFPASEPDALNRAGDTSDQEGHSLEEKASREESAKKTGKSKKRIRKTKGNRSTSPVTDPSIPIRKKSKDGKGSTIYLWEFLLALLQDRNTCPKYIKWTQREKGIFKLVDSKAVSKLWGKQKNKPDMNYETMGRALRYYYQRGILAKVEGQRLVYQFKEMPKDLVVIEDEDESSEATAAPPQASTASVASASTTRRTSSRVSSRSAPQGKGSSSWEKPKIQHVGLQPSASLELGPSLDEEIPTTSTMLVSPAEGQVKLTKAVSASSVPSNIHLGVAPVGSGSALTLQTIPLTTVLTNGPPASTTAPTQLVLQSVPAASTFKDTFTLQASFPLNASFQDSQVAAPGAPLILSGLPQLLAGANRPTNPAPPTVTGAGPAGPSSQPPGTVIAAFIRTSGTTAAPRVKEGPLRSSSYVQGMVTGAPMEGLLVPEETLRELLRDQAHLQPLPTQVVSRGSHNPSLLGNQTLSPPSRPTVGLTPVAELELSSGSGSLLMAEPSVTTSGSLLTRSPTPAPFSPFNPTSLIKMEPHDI
# Summary of the method: as §1
# ELK4 = molecular target: T3, ELK4 (Homo sapiens, UniProt P28324-2 1-405); conditions: protein: recombinant; tags: N-terminal GST; dsDNA, one strand shown
# T3 sequence: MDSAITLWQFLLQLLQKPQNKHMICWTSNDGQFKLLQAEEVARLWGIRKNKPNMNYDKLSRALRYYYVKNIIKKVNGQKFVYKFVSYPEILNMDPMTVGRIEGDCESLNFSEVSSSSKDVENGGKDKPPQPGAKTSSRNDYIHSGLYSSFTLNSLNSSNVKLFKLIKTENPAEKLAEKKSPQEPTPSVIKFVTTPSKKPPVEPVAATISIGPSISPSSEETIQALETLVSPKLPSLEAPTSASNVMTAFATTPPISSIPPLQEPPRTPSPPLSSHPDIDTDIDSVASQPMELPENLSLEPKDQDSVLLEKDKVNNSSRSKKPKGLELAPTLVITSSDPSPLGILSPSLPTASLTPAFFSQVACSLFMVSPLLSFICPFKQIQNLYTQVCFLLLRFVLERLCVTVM
# Summary of the method: as §1
# ETV2 = molecular target: T4, ETV2 (Homo sapiens, UniProt O00321 1-342); conditions: protein: recombinant; tags: N-terminal GST; dsDNA, one strand shown
# T4 sequence: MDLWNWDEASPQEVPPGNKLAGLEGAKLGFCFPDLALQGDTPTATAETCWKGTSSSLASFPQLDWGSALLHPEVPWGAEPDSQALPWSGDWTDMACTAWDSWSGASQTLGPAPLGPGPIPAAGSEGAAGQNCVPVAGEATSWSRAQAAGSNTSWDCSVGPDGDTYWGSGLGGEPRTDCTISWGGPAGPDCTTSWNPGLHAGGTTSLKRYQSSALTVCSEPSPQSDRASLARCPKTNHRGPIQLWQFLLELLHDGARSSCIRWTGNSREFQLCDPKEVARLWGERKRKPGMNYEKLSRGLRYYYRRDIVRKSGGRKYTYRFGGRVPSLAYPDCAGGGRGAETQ
# Summary of the method: as §1
# ELF3 = molecular target: T5, ELF3 (Homo sapiens, UniProt P78545 1-371); conditions: protein: recombinant; tags: N-terminal GST; dsDNA, one strand shown
# T5 sequence: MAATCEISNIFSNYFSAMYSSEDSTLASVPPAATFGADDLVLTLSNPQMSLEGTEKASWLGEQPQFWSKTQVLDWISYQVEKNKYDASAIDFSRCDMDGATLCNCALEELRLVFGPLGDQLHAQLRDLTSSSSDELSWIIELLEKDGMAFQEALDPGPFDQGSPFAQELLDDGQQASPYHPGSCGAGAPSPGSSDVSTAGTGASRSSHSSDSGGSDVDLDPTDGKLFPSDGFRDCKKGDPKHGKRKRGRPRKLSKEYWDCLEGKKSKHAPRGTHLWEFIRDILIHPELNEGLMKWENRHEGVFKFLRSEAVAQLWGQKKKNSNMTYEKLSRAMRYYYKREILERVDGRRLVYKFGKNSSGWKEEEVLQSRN
# Summary of the method: as §1
# CRX = CRX (Homo sapiens, UniProt O43186 1-299); conditions: protein: recombinant; tags: N-terminal GST; dsDNA, one strand shown
# Chain of CRX (O43186 whole entry): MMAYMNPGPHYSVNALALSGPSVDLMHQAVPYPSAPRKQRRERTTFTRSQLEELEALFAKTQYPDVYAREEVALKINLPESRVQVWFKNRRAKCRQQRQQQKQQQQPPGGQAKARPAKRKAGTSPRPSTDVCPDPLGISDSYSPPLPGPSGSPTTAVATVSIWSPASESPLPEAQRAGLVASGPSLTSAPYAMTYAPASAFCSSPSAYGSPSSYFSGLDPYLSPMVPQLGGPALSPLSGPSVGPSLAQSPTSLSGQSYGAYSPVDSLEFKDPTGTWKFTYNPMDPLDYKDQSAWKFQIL
# Summary of the method: as §1
# ETV1 = ETV1 (Homo sapiens, UniProt P50549 1-477); conditions: protein: recombinant; tags: N-terminal GST; dsDNA, one strand shown
# Chain of ETV1 (P50549 whole entry): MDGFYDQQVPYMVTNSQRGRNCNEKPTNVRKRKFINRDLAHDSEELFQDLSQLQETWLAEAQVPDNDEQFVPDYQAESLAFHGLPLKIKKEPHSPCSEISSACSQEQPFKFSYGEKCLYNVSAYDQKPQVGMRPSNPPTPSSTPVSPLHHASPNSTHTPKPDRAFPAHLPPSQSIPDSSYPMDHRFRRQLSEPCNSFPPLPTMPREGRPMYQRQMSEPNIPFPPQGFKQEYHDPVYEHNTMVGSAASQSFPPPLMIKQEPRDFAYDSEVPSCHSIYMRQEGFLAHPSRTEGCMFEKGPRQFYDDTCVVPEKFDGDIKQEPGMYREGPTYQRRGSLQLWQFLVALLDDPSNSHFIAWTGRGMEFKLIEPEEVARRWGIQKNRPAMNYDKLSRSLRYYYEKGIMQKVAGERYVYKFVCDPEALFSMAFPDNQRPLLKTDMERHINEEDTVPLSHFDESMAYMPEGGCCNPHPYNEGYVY
# Summary of the method: as §1
# ERF = molecular target: T6, ERF (Homo sapiens, UniProt P50548 1-548); conditions: protein: recombinant; tags: N-terminal GST; dsDNA, one strand shown
# T6 sequence: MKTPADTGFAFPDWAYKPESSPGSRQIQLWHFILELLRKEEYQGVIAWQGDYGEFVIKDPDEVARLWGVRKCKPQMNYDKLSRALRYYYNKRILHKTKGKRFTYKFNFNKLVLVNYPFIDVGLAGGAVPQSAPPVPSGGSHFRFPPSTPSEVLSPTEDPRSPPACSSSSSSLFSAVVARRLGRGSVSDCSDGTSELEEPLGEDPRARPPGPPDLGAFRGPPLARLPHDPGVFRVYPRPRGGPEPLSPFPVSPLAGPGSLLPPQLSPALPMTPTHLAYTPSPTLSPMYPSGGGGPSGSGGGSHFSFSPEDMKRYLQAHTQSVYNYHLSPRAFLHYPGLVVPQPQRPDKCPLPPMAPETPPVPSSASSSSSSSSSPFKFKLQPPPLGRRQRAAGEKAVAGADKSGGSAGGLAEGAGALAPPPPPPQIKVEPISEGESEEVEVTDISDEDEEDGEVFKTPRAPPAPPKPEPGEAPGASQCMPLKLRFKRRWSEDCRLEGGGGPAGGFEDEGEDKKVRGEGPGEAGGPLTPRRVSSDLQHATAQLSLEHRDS
# Summary of the method: as §1
# ETV3L = molecular target: T7, ETV3L (Homo sapiens, UniProt Q6ZN32 1-361); conditions: protein: recombinant; tags: N-terminal GST; dsDNA, one strand shown
# T7 sequence: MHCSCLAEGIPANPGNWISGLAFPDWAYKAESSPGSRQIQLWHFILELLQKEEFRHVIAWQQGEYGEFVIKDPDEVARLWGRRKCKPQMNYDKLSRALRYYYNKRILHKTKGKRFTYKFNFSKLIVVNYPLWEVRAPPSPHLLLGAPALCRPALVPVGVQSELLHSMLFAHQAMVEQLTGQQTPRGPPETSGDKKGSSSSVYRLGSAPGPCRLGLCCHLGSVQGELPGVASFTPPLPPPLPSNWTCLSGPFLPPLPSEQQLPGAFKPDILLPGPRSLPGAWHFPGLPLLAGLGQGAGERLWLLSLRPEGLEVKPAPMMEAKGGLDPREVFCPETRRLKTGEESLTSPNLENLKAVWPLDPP
# Summary of the method: as §1
# ETS2 = molecular target: T8, ETS2 (Homo sapiens, UniProt P15036 1-469); conditions: protein: recombinant; tags: N-terminal GST; dsDNA, one strand shown
# T8 sequence: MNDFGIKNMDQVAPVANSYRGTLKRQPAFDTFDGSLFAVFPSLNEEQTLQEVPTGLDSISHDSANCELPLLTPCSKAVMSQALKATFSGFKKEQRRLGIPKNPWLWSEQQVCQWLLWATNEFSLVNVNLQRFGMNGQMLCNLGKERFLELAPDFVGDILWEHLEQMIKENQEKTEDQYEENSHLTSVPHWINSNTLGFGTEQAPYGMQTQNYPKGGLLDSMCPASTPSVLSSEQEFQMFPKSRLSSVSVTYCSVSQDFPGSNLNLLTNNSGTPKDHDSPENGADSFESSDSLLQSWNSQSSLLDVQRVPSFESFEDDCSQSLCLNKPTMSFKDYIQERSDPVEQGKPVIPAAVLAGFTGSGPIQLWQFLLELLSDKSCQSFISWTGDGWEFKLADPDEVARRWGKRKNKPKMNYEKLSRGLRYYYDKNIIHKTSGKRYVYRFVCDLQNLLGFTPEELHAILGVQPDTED
# Summary of the method: as §1
# SPDEF = molecular target: T9, SPDEF (Homo sapiens, UniProt O95238 1-335); conditions: protein: recombinant; tags: N-terminal GST; dsDNA, one strand shown
# T9 sequence: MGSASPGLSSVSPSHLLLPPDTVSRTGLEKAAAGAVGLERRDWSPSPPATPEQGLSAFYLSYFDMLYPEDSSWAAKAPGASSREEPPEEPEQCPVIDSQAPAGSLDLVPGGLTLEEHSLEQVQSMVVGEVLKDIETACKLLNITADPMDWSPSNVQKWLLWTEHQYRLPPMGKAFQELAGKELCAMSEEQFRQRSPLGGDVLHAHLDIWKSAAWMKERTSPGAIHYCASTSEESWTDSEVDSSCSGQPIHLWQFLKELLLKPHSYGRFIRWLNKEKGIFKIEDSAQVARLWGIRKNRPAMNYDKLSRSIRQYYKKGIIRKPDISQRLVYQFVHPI
# Summary of the method: as §1
# ETV7 = molecular target: T10, ETV7 (Homo sapiens, UniProt Q9Y603 1-341); conditions: protein: recombinant; tags: N-terminal GST; dsDNA, one strand shown
# T10 sequence: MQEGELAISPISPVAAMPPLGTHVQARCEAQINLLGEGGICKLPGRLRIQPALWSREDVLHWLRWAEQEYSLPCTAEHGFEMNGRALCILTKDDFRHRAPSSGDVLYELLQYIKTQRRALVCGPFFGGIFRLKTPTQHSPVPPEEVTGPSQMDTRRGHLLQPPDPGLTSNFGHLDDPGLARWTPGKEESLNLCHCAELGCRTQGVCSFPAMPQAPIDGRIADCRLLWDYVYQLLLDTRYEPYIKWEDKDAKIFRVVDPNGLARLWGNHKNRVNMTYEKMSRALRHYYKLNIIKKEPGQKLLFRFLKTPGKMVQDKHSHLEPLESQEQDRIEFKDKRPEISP
# Summary of the method: as §1
# ELF5 = molecular target: T11, ELF5 (Homo sapiens, UniProt Q9UKW6-2 1-255); conditions: protein: recombinant; tags: N-terminal GST; dsDNA, one strand shown
# T11 sequence: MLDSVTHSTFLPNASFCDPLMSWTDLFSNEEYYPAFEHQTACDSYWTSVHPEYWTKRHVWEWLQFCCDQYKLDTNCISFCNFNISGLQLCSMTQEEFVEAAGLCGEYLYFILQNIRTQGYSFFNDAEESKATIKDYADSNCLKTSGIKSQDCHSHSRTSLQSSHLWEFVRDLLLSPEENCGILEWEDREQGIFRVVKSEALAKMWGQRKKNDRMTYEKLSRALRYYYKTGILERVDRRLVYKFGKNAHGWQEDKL
# Summary of the method: as §1
# ETV3 = molecular target: T12, ETV3 (Homo sapiens, UniProt P41162-2 1-143); conditions: protein: recombinant; tags: N-terminal GST; dsDNA, one strand shown
# T12 sequence: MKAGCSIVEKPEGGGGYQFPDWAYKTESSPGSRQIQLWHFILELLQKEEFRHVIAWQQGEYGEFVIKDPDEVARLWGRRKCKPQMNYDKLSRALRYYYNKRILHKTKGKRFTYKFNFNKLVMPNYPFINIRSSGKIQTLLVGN
# Summary of the method: as §1
# ETV6 = ETV6 (Homo sapiens, UniProt P41212 1-452); conditions: protein: recombinant; tags: N-terminal GST; dsDNA, one strand shown
# Chain of ETV6 (P41212 whole entry): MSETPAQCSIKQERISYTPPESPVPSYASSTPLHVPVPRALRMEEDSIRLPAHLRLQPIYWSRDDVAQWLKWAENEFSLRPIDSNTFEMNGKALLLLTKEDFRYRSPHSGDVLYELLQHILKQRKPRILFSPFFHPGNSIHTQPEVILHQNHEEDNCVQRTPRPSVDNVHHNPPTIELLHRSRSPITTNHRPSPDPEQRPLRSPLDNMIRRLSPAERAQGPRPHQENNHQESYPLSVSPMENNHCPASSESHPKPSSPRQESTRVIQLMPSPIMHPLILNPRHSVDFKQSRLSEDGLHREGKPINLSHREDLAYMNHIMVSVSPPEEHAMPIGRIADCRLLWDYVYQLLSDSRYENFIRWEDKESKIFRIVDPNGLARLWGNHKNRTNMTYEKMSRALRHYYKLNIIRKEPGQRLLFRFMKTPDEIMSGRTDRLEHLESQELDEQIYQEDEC
# Summary of the method: as §1
sequence,measurement,setting,value
TATCCC,binding signal,FEV,"1.59 fold enrichment (6-mer frequency, TF over GST control)"
same,binding signal,ETV5,"1.64 fold enrichment (6-mer frequency, TF over GST control)"
same,binding signal,HSF1,"1.61 fold enrichment (6-mer frequency, TF over GST control)"
same,binding signal,SPIC,"1.6 fold enrichment (6-mer frequency, TF over GST control)"
same,binding signal,ELF4,"1.54 fold enrichment (6-mer frequency, TF over GST control)"
same,binding signal,ELK4,"1.64 fold enrichment (6-mer frequency, TF over GST control)"
same,binding signal,ETV2,"1.44 fold enrichment (6-mer frequency, TF over GST control)"
same,binding signal,ELF3,"1.83 fold enrichment (6-mer frequency, TF over GST control)"
same,binding signal,CRX,"2.22 fold enrichment (6-mer frequency, TF over GST control)"
same,binding signal,ETV1,"1.39 fold enrichment (6-mer frequency, TF over GST control)"
same,binding signal,ERF,"1.52 fold enrichment (6-mer frequency, TF over GST control)"
same,binding signal,ETV3L,"1.52 fold enrichment (6-mer frequency, TF over GST control)"
same,binding signal,ETS2,"1.47 fold enrichment (6-mer frequency, TF over GST control)"
same,binding signal,SPDEF,"1.72 fold enrichment (6-mer frequency, TF over GST control)"
same,binding signal,ETV7,"1.53 fold enrichment (6-mer frequency, TF over GST control)"
same,binding signal,ELF5,"2.05 fold enrichment (6-mer frequency, TF over GST control)"
same,binding signal,ETV3,"1.62 fold enrichment (6-mer frequency, TF over GST control)"
same,binding signal,ETV6,"1.51 fold enrichment (6-mer frequency, TF over GST control)"
